Screening data deposited in PubChem BioAssay by National Center for Advancing Translational Sciences (NCATS).
The entries come from a sample that favours hits as a whole.
Pf Dd2 inh = Plasmodium falciparum Dd2 growth inhibition; Potency, µM (top dose mostly 28.9 µM), actives largely listed as inhibitors; P. falciparum Dd2 growth, SYBR Green, 72 h; 120,000 compounds, 4.3% hits; AID 1347417; active = well fitted inhibition curve with a large enough effect; also: nearly all actives have a fitted effect of over 65% in size
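Infected erythrocytes (Dd2, 0.3% parasitemia, 2.5% hematocrit final) are added to compound in RPMI-1640/Albumax II medium, grown 72 h at 37C in low oxygen, then lysed with saponin/Triton-X containing SYBR Green and read by fluorescence.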
Numbers stand for hits; – = inactive; [ ] = dose if it differs, or a comment.

SMILES | Pf Dd2 inh
COc1cccc(NS(=O)(=O)c2ccc3c(c2)CCCN3C(=O)C2CCC2)c1 | –
CCCCc1nc2cc(C(=O)NCCNc3nc(C)cc(=O)[nH]3)ccc2o1 | –
CCC1CCCCN1CCCNC(=O)c1c(O)nc2ccccn2c1=O (centres undefined) | –
O=C(Cc1ccccn1)N1CCc2nc(-c3ccc(Cl)cc3)nc(-c3ccccc3)c2C1 | –
CCOC(=O)Cn1c(=O)n(-c2ccccc2OC)c2nc(-c3ccccc3C)nc(C(N)=O)c21 | 10µM
O=C(CCc1cc2ccccc2[nH]c1=O)NCCN1CCc2ccccc2C1 | 3.2µM
Cc1cnc(CC2CCCN(C(=O)COc3ccccc3)C2)n1Cc1ccc(F)cc1 (centres undefined) | –
O=C(Cc1c[nH]c2ccccc12)N[C@@H]1[C@@H]2CCO[C@@H]2[C@@H]1C1CCCC1 | –
CC(=O)Nc1ccc(Nc2ncnc3c2c(-c2ccccc2)cn3-c2ccc(C)c(Cl)c2)cc1 | 7.1µM
CC1Oc2ccc(NC(=O)Cc3cccs3)cc2CN(Cc2ccc(Cl)cc2)C1=O (centres undefined) | –
COc1ccc(CNC(=O)c2cc3sccc3n2Cc2ccc(F)cc2)cc1 | –
Fc1ccc(-c2noc3ncnc(NCCCN4CCN(c5ccccc5)CC4)c23)cc1 | –
O=C1CCN(C(=O)c2ccccc2)CCCC(C(=O)NCc2cccc(C(F)(F)F)c2)CCN1 (centres undefined) | –
O=C(c1ccc(C(F)(F)F)cc1)N1CCC2(CN[S+](=O)([O-])c3ccccc3N2)C1 (centres undefined) | –
C[S+](=O)([O-])N1CCC2(C1)N=C(c1ccncc1)C(=O)N2 (centres undefined) | –
O=C1NCc2ccccc2CC12CCCN2Cc1cnc2ccccc2c1 (centres undefined) | 8.9µM
CC(C)NC(=O)C1CCN(C(=O)c2cc3sccc3n2Cc2ccc(Cl)cc2)CC1 | 11µM
O=C(c1ccc2c(c1)N(Cc1ccc(F)cc1)C(=O)c1ccccc1S2=O)N1CCOCC1 (centres undefined) | –
COc1ccc(-c2noc([C@@H]3CCCN3C(=O)c3cc(Cl)ccc3F)n2)cc1OC | –
CC(C)(C)C(=O)Nc1cnc(-c2cccnc2)nc1 | –
CC(C)CC(=O)NCCC1CCN(C(=O)Nc2cc(F)cc(F)c2)CC1 | –
Cc1noc(C)c1S(=O)(=O)N1CCCC(Cc2noc(-c3ccncc3)n2)C1 (centres undefined) | –
Fc1ccc(-c2cc(-c3ccccc3)c3c(n2)-c2ccccc2OC3)cc1 | –
CCOC(=O)c1ccc(NC(=O)c2cn(-c3ccccc3)nc2-c2ccc(C)cc2)cc1 | –
COc1ccccc1Oc1ncccc1CNC(=O)c1cccnc1C | –
SMILES | Pf Dd2 inh
Cn1nc2c(c1NC(=O)Cn1nc3c(cc1=O)CCCCC3)CSC2 | –
CCn1c(=O)cc(OCC(=O)N2CCN(c3cccc(C)c3C)CC2)c2ccccc21 | –
C=CCOC(=O)C1=C(C)N=C2SC=C(CC(=O)N3CCCC3)N2C1c1cccc(OC)c1OC (centres undefined) | 5.01µM
COc1cccc(CN2CCOc3ccc(C(=O)NCc4ccc(C)cc4)cc3C2)c1 | –
O=C(CCC(F)(F)F)N1CCC2(CCCN(CC3CCCCC3)C2=O)C1 (centres undefined) | –
Cc1ccc(CN2C(=O)[C@@H]3C[C@@H](O)CN3C3(CN(CCC(C)C)C3)C2=O)o1 | 11µM
c1ccc(-c2nc(CC3CCCNC3)no2)nc1 (centres undefined) | –
CC(=O)c1sc2c(c1C)c(=O)n(-c1ccc(Cl)cc1)c(=O)n2Cc1cc(=O)n2cc(Cl)ccc2n1 | 1.3µM
Cc1ccc(C)c(NC(=O)CN2C(=O)COc3ccc(Cl)cc32)c1 | –
O=C(N1CCCC1)N1CCN(c2ncnc3sccc23)CC(O)C1 (centres undefined) | –
O=C1NC2(CCN(C(=O)OCc3ccccc3)C2)N=C1c1ccncc1 (centres undefined) | –
COC(=O)C(=O)N[C@H]1C[C@@H](Cc2cc(-c3ccccc3)on2)C1(C)C | –
O=C(CCCc1ccccc1)N1CCN(c2cc(-c3ccccc3)[nH]n2)CC1 | –
CCC(Oc1ccccc1)C(=O)Nc1cccc(OCc2cc(=O)n3cccc(C)c3n2)c1 (centres undefined) | –
COc1ccc(CC(=O)NCc2cn[nH]c2-c2ccc(C)cc2)cc1 | –
CCc1cccc(NC(=O)N2CCC(OC3CCN(Cc4ccccc4)CC3)CC2)c1 | –
Cc1ccc(Cn2c(CN3CCC(C(=O)NCC(C)c4ccccc4)CC3)cc3ccccc32)cc1 (centres undefined) | –
C=CCNC(=O)CCc1c(C)nn(-c2ccc(F)cc2)c1Oc1ccccc1F | –
Cc1cc(C(=O)N[C@@H]2CCOC[C@H]2OCC(=O)O)sc1-c1ccccc1 | –
CC(=O)N1CCN(C(=O)c2cnc3cc(C)nn3c2)CC1 | –
CCCCN(C)CCCNC(=O)C1CCN(c2nc3ccc(CC)cc3s2)CC1 | 11.2µM
Cc1ccc(CNC(=O)c2c[nH]c3ccc(S(=O)(=O)N4CCOCC4)cc3c2=O)cc1 | –
COc1ccc(-c2noc(-c3cccn3CC(=O)Nc3cc(Cl)c(OC)cc3OC)n2)cc1F | –
O=C1CCN(S(=O)(=O)c2ccc3c(c2)CCC3)CCCC(CO)CCN1 (centres undefined) | –
CN(C)C[C@@H]1CN(C)C[C@H]1NC(=O)c1nn(C)c2ccccc12 | –
SMILES | Pf Dd2 inh
CC(C)CN(CC(C)C)C(=O)CC1C(=O)NCCN1Cc1cccs1 (centres undefined) | –
Cc1cc(Nc2cccc(C(F)(F)F)c2)nc2ccc(NC(=O)c3ccc(N(C)C)cc3)cc12 | 2.82µM
Cc1nn(-c2ccc(C(C)(C)C)cc2)c(C)c1[C@@H]1C=C[C@@H](NC(=O)CC2(CC(=O)O)CCCC2)C1 | –
COc1ccc(Cl)cc1C(=O)N1[C@@H]2CC[C@H]1CC(NC(=O)c1ccncc1)C2 (some centres undefined) | –
COc1ccccc1NC(=O)Cn1c(N2CCC(C)CC2)nc(C)cc1=O | –
O=C(c1[nH]nc2c1CCc1ccccc1-2)N1CCC(c2noc(-c3cccnc3)n2)C1 (centres undefined) | –[5.79 µM]
COc1ccc(CN2CCOC[C@H](Oc3ccc(C(F)(F)F)cn3)C2)cc1 | –
CCc1cccc(NC(=O)Cn2cc(C(=O)c3ccncc3)c(=O)c3cc(C)c(C)cc32)c1 | 10µM
COC1C(=O)N(C2CCN(C(=O)NCc3ccc(C)cc3)CC2)C12CCOCC2 (centres undefined) | –
COc1cccc(-c2cc(-c3cccs3)nc3c(C)noc23)c1 | –
COc1ccccc1N1CCN(c2ncnc3c2c(-c2ccccc2)cn3-c2cccc(Cl)c2)CC1 | –
CC(c1cccs1)N(C)S(C)(=O)=O (centres undefined) | –
O=C(NCc1ccccn1)C1CCN(c2nccc(-c3cccnc3)n2)CC1 | –
CS(=O)(=O)N1CCCN(C(=O)c2ccsc2)CCNC(=O)CC1c1ccccc1 (centres undefined) | –
COc1cccc(-c2ccc(NC(=O)C3CCCN3C(=O)CNC(C)=O)cc2)c1 (centres undefined) | –
CCOc1cc(C(=O)NC2CCN(c3cc(-c4ccccc4)[nH]n3)C2)cc(OCC)c1OCC (centres undefined) | 5µM
Cc1cccnc1NC(=O)Cn1nc2c(cc1=O)CCCCC2 | –
CCOc1ccccc1NC(=O)N1CCC(Cc2noc(C3CCOCC3)n2)C1 (centres undefined) | 7.94µM
O=C(NC1CCN(c2cc(-c3cccs3)[nH]n2)CC1)c1ccc(F)c(Cl)c1 | –
Cc1cc(C)cc(NC(=O)c2nnn(Cc3cccc(Br)c3)c2N)c1 | –
Cc1cc(C)c2c(=O)c3c(oc2c1)C(=O)N(Cc1ccco1)C3c1ccccc1F (centres undefined) | –
